Source: PubChem BioAssay (Tox21)
Inconclusive results are not listed. Calls of active or inactive are those of the source. The call rests on the fitted dose curve; in most records, active means well fitted cell-killing curve with a large enough effect in the repeat runs; inconclusive means weak or mixed curves, or effect the other way; inactive means flat fitted curve, though single readings scatter.

Experiment: cAMP Responsive Elements (CRE) small molecule antagonists, cell-based qHTS assay: qHTS cell viability counter screen (AID 2060913); further: nearly all actives have a fitted effect of over 40% in size
Settings: CRE-bla HEK293T viability, CellTiter-Glo luminescence, 5 h; series mostly up to 92.4 µM; viability change, negative = cytotoxic: at the top concentration
How it was run: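 CRE-bla HEK293T cells were seeded in assay medium with 10% dialyzed FBS, incubated 18 hrs at 37 C, then exposed to compounds plus 0.25 uM final NKH477 for 3 hrs. Viability was read by CellTiter-Glo luminescence after 30 min, in the same wells.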
On the % scale 0 is the no-effect control and ±100 the full control effect.

**Q.** For `C=C(C)C(=O)OCC(C)O` (stereo not given), which Potency is on record?
**A.** The Potency was “inactive”.

**Q.** Which “viability change, negative = cytotoxic” value does the source give for `Cc1cc2nc3ccc(=[N+](C)C)cc-3sc2cc1N` here?
**A.** Its value is -5.77% [at 42.5 µM] (inactive).

**Q.** Which Potency does the source give for `C[C@]12CC[C@@H]3c4ccc(O)cc4CC[C@H]3[C@@H]1CCC2=O` here?
**A.** Its Potency is “inactive”.

**Q.** For `Nc1ncnc(Nc2ccccc2)n1`, which “viability change, negative = cytotoxic” value is on record?
**A.** The value was 14.5% [at 42.5 µM] (inactive).

**Q.** For `CNc1c2c(nn1C)CCCC2`, which “viability change, negative = cytotoxic” value is on record?
**A.** The value was -0.578% [at 42.5 µM] (inactive).

**Q.** For `CC(C)(C)c1ccc(OC2CCCCC2O)cc1` (stereo not given), which “viability change, negative = cytotoxic” value is on record?
**A.** The value was -17.1% (inactive).

**Q.** With `CC1(C)[C@@H]2CC[C@@]1(C)C(=O)C2` as the compound, how does the Potency read?
**A.** Its Potency is “inactive”.

**Q.** For `CSCC[C@H](NC(=O)[C@H](Cc1c[nH]c2ccccc12)NC(=O)CCNC(=O)OC(C)(C)C)C(=O)N[C@@H](CC(=O)O)C(=O)N[C@@H](Cc1ccccc1)C(N)=O`, which “viability change, negative = cytotoxic” value is on record?
**A.** Its value is 12.1% [at 42.5 µM] (inactive).

**Q.** With `O=C(O)CCCl` as the compound, how does the “viability change, negative = cytotoxic” value read?
**A.** Its value is -7.13% (inactive).

**Q.** For `CC(C#N)(CCC(=O)O)N=NC(C)(C#N)CCC(=O)O` (stereo not given), which “viability change, negative = cytotoxic” value is on record?
**A.** The value was -1.55% (inactive).

**Q.** Which “viability change, negative = cytotoxic” value does the source give for `C[Si]1(C)N[Si](C)(C)N[Si](C)(C)N1` here?
**A.** Its value is -0.142% (inactive).

**Q.** For `CCCCCCCCCCCCSC`, which “viability change, negative = cytotoxic” value is on record?
**A.** The value was -0.514% (inactive).

**Q.** For `NC(=O)c1cn(Cc2c(F)cccc2F)nn1`, which “viability change, negative = cytotoxic” value is on record?
**A.** Its value is 4.29% [at 42.5 µM] (inactive).

**Q.** With `O=C(CCCN1CCN(c2ccccn2)CC1)c1ccc(F)cc1` as the compound, how does the “viability change, negative = cytotoxic” value read?
**A.** Its value is -13.2% [at 42.5 µM] (inactive).

**Q.** With `COc1ccccc1/C=C/C=O` as the compound, how does the Potency read?
**A.** The Potency was “inactive”.

**Q.** With `C=C(CC)C(=O)c1ccc(OCC(=O)O)c(Cl)c1Cl` as the compound, how does the Potency read?
**A.** The Potency was “inactive”.

**Q.** For `CCCN[C@H]1CCc2nc(N)sc2C1`, which Potency is on record?
**A.** The Potency was “inactive”.

**Q.** With `COc1ccccc1NC(=O)CC(C)=O` as the compound, how does the Potency read?
**A.** Its Potency is “inactive”.

**Q.** With `CCCCS(=O)(=O)N[C@@H](Cc1ccc(OCCCCC2CCNCC2)cc1)C(=O)O` as the compound, how does the “viability change, negative = cytotoxic” value read?
**A.** The value was 10.2% [at 42.5 µM] (inactive).

**Q.** With `O=C(O)Cc1ccccc1Oc1ccc(Cl)cc1Cl` as the compound, how does the “viability change, negative = cytotoxic” value read?
**A.** Its value is 3.67% [at 42.5 µM] (inactive).
